S16 viability – cytotoxicity in S16 Pmp22-F2sN Schwann cells; S16 Pmp22-F2sN Schwann cells viability, CellTiter-Glo, 24 h; Potency, µM (top dose mostly 57.5 µM), without a hit: at the highest dose activity change, negative = cytotoxicity, usual class: cytotoxic; 43,000 tested, 0.48% active; AID 1508642; further: potency means the concentration at half of the fitted maximal effect; on the % scale 0 is the no-effect control and ±100 the full control effect; nearly all actives have a fitted effect of over 65% in size
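Seed 500-1,000 S16 Pmp22-F2sN cells per well in phenol-red-free DMEM with 10% heat-inactivated FBS; pin-add 23 nL compound; incubate 24 h at 37C; add CellTiter-Glo, wait 15 min protected from light; read luminescence.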
HTT promoter inh – inhibitors of huntingtin promoter activity; HEK293 HTT promoter firefly luciferase reporter, 24 h; Potency, µM (doses to about 57.5 µM), without a hit: at the top dose activity change, negative = inhibition, usual class: inhibitors; 48,000 tested, 0.93% active; further: potency means the concentration at half of the fitted maximal effect; nearly all actives have a fitted effect of over 50% in size
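Luminescence was read after Dual-Glo reagent and a 10 min room-temperature incubation. Values were normalized to vehicle (0% activity) and zero RLU (-100% activity). Reporter HEK293 cells had been exposed to compounds (up to 57.5 uM final) for 24 h.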
PMP22 txn prim – modulates PMP22 transcription in S16 Schwann cells; Potency, µM (top dose mostly 57.5 µM), for inactives: top-dose activity change, negative = inhibition, usual class: inhibitors; 43,000 tested, 2% active; S16 Pmp22-F2sN Schwann cells (luciferase reporters placed in the Pmp22 gene), FLuc/NLuc coincidence luminescence, 24 h; active means clear falling dose curves in both reporters; inconclusive means both reporters move, but less clearly or upward; inactive means either reporter flat; the % is the NLuc reporter signal; further: potency means the concentration at half of the fitted maximal effect; on the % scale 0 is the no-effect control and ±100 the full control effect
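qHTS, 1536-well. Cells seeded, compounds added by pin tool, 24 h 37C. Nano-Glo reagent 1 (lysis/FLuc), 10 min RT, read; Stop&Glo, 10 min RT, read NLuc.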
OvCa metastasis – blocks SKOV3ip1 adhesion and invasion in omental model | SKOV3ip1-GFP adhesion/invasion on 3D omental model, fluorescence | Potency, µM (highest dose often 45.8 µM), without a hit: top-dose activity change, negative = inhibition, actives largely listed as inhibitors | 46,000 tested, 0.1% active;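 further: potency means the concentration at half of the fitted maximal effect; plate controls were DMSO wells for no effect and tomatine positive control wells for full effect; nearly all actives have a fitted effect of over 65% in size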
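qHTS, 4-pt dose (0.36-46 umol/L); SKOV3ip1-GFP, 1,200 cells/well, no FBS; primary omental fibroblast/mesothelial co-culture 48 h pre-grown; 2 h RT + 16 h 37 C; PBS wash, 4% PFA; GFP count 488/509 nm.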
mTORC1 inh – reduces mTORC1 signaling in Tsc2 and p53 null MEF cells | Tsc2-/- p53-/- MEF, phospho-rpS6 immunofluorescence/PI, 24 h | Potency, µM (doses to about 38.3 µM), for inactives: at the top dose activity change, negative = inhibition, actives largely listed as inhibitors | 44,000 tested, 0.78% active;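 further: potency means the concentration at half of the fitted maximal effect; plate controls were DMSO for no effect and rapamycin for full effect; nearly all actives have a fitted effect of over 50% in size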
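Readout is phospho-S6 Alexa 488 signal normalized to PI per well, reported as % active cells with thresholds set from rapamycin (7.5 nM) and DMSO controls. Cells: Tsc2-/-, p53-/- MEFs, 24 hrs compound at 37 C; PI cell number serves as viability.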
HTT-AS act – HTT-AS promoter activation; Potency, µM (series often up to 57.5 µM), for inactives: at the highest dose activity change, positive = activation, actives largely listed as activators; 48,000 tested, 0.24% active; HEK293 HTT-AS promoter firefly luciferase reporter, 24 h; response scale: percent change from vehicle, -100% = no light; further: potency means the concentration at half of the fitted maximal effect; nearly all actives have a fitted effect of over 55% in size
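HEK293 luciferase promoter-reporter cells (2,500/well) plated 24 h, then compounds added at up to 57.5 uM final for 24 h at 37 °C. Firefly luminescence by Dual-Glo, normalized to vehicle (0%) and zero RLU (-100%).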
NLuc sat counter – inhibits NanoLuc at saturating substrate, PMP22 counter-screen | shares compounds with PMP22 txn prim | Secreted NLuc enzyme (filtered S16 cell medium), Nano-Glo luminescence | Potency, µM (series often up to 57.5 µM), without a hit: top-dose activity change, negative = inhibition, usual class: inhibitors | 690 tested, 4% active; further: potency means the concentration at half of the fitted maximal effect; on the % scale 0 is the no-effect control and ±100 the full control effect
NLuc Km ctr – inhibits NanoLuc under Km conditions, PMP22 counter-screen | shares compounds with PMP22 txn prim | secreted NLuc enzyme, coelenterazine luminescence, Km conditions | Potency, µM (top dose mostly 57.5 µM), inactives show at the top dose activity change, negative = inhibition, actives largely listed as inhibitors | 690 tested, 5% active | AID 1508639; further: potency means the concentration at half of the fitted maximal effect; on the % scale 0 is the no-effect control and ±100 the full control effect
FLuc ctr PMP22 – inhibits firefly luciferase, PMP22 counter-screen; shares compounds with PMP22 txn prim; purified P. pyralis FLuc, luminescence, 10 min; Potency, µM (highest dose often 57.5 µM), without a hit: at the top dose activity, negative = inhibition, most hits filed as inhibitors; 690 tested, under 10 active; further: % of control where 0% means no effect
Target sequence (P08659 whole entry, looked up): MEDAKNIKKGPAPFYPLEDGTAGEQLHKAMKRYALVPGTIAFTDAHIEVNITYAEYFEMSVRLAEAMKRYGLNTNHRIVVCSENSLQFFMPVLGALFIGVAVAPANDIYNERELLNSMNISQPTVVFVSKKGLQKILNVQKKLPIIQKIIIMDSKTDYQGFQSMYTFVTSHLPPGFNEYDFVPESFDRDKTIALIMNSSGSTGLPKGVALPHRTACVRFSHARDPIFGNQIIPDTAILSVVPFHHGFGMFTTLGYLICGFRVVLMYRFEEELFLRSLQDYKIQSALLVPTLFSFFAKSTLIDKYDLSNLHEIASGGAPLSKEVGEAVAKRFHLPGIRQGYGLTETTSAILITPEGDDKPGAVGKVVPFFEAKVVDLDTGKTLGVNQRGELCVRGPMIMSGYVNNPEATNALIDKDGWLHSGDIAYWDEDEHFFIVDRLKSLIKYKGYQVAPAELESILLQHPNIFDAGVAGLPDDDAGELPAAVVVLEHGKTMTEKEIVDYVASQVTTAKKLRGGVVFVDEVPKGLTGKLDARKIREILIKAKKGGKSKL
S16 F2sN tox cnf – S16 Schwann cell cytotoxicity, confirmatory. shares compounds with PMP22 txn prim. S16 Schwann cells viability, CellTiter-Glo ATP luminescence, 24 h. Potency, µM (highest dose often 57.5 µM), for the others: at the top dose activity change, negative = viability loss, actives largely listed as cytotoxic. 690 tested, 7% active; further: potency means the concentration at half of the fitted maximal effect; on the % scale 0 is the no-effect control and ±100 the full control effect
PMP22 txn cnf – confirmation of modulators of PMP22 gene transcription in S16 cells; shares compounds with PMP22 txn prim; S16 Schwann cells Pmp22-F2sN, dual luciferase, 24 h; Potency, µM (series often up to 57.5 µM), inactives show at the highest dose activity change, negative = inhibition, actives largely listed as inhibitors; 690 tested, 22% active; active means clear falling dose curves in both reporters; inconclusive means both reporters move, but less clearly or upward; inactive means either reporter flat; the % is the FLuc reporter signal; further: potency means the concentration at half of the fitted maximal effect
PMP22 prot conf – confirmation of modulators of rat PMP22 protein expression. shares compounds with PMP22 txn prim. S16 Schwann cells Pmp22-HiBiT, luminescence, 48 h. Potency, µM (series often up to 27.9 µM), inactives show at the highest dose activity change, negative = inhibition, most hits filed as inhibitors. AID 1508647. 95 tested, under 10 active
* = called active by the depositor; i = inactive; ? = inconclusive; · = no result given. An excerpt weighted towards active compounds, which were near 3.6% of everything screened. Unless noted, the call rests on the fitted dose curve; in most records, active means well fitted curve in the direction sought with a large enough effect; inconclusive means small, poorly fitted or top-dose-only effect, or another doubt; inactive means no such curve, though single readings can be large; an effect the other way counts as inactive or inconclusive.

SMILES	S16 viability	HTT promoter inh	PMP22 txn prim	OvCa metastasis	mTORC1 inh	HTT-AS act	NLuc sat counter	NLuc Km ctr	FLuc ctr PMP22	S16 F2sN tox cnf	PMP22 txn cnf	others
COc1ccccc1NC(=O)Cn1c(=O)n(-c2cccc(Cl)c2)c(=O)c2sc3ccccc3c21	1.5%	-13.0%	10µM*	i	1.2%	-13.5%	-3.8%	5.1%	0.8%	?	6.48µM*	PMP22 prot conf=6.45µM*
CN(C)S(=O)(=O)c1ccc2c(c1)C(=Cc1cc3c([nH]1)CCCC3)C(=O)N2	·	?	·	25.9%	·	-37.0%	·	·	·	·	·
COc1ccc(C2CC(=O)N(CC(=O)Nc3ccc(C)c(Cl)c3)c3ccccc3S2)cc1OC (centres undefined)	-0.5%	-29.2%	-43.8%	24.9%	-1.9%	-20.7%	·	·	·	·	·
CCCn1c(=O)c2[nH]c(C34CC5CC3C[C@@H](C5)C4)nc2n(CCC)c1=O	·	4.4%	·	-4.5%	·	-3.3%	·	·	·	·	·
Cc1nnc(N2CCC(C(=O)N3CCCCC3)CC2)c2nn(-c3ccc(Cl)cc3)c(C)c12	?	-9.7%	18.9µM*	2.1%	-2.2%	-8.3%	-6.0%	4.7%	-1.7%	-9.0%	?
COc1cc2ncnc(Nc3ccc(F)c(Cl)c3)c2cc1NC(=O)C=CCN1CCCCC1	·	-0.9%	·	-1.3%	·	-20.6%	·	·	·	·	·
CCN(CC)c1ccc(C(=C2C=CC(=[N+](CC)CC)C=C2)c2cc(S(=O)(=O)O)ccc2S(=O)(=O)[O-])cc1	·	?	·	·	·	-55.8%	·	·	·	·	·
Cc1ccc(-n2ncc3c(N4CCCCC4)ncnc32)cc1Cl	-0.6%	-86.0%	-13.6%	3.9%	9.9%	-84.0%	·	·	·	·	·
Cc1ccc(CNC(=O)c2nc(S(=O)(=O)Cc3ccc(C)cc3)ncc2Cl)cc1	?	?	10.1µM*	-9.4%	-10.8%	-17.8%	-0.8%	-1.6%	-3.6%	-52.5%	17.3µM*	PMP22 prot conf=14.0%
Oc1c(I)cc(Cl)c2cccnc12	·	-12.1%	·	·	·	-4.6%	·	·	·	·	·
CCOC(=O)c1c(C)oc2nc(C)nc(NCCc3ccc(Cl)cc3)c12	13.6%	-4.7%	-35.1%	9.8%	?	-18.9%	·	·	·	·	·

Screening data from PubChem.
